Screening data as filed in PubChem.
IP6K1 inhibitor: blocks human inositol hexakisphosphate kinase 1; IP6K1 kinase, ADP-Glo luminescence, 2 h; active compounds read low; activity change, % (series mostly up to about 58 µM); 140,000 compounds, 0.81% hits; AID 1645851; in the data active = activity change below about -25%; note: % is set by controls: 0 for no effect and ±100 for the full control effect
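ADP-Glo luminescence measures ADP made by human IP6K1 during a 2 h RT reaction with ATP/IP6 (mix at 1.3 mM/130 uM); top library doses 57.5 and 19.1 uM final.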
KDM5B inhibitor: KDM5B demethylase inhibition; Q9UGL1; KDM5B demethylase, FDH-coupled NADH fluorescence (FDH is formaldehyde dehydrogenase); Potency, µM (highest dose often 57.7 µM), most hits filed as inhibitors; 220,000 compounds, 2.6% hits; note: potency is the fitted concentration of half-maximal effect; 0% is about no effect; nearly all actives have a fitted effect of over 70% in size
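Coupled FDH/NAD⁺ fluorescence readout. KDM5BΔAP 200 nM final; compound titration, 10 min RT preincubation; substrate mix 12.5 µM H3K4me3, 25 µM 2-OG, 50 µM Fe(II), 100 µM ascorbate, 0.25 mM NAD⁺, 0.25 U/mL FDH; ΔRFU over 30 min.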
SNCA expr inhib: inhibitors of alpha-synuclein (SNCA) gene expression; HEK-293 SNCA-luciferase knock-in, luminescence, 24 h; Potency, µM (titrated, usually from 57.2 µM), without a hit: at the highest dose activity change, negative = inhibition, actives largely listed as inhibitors; 140,000 compounds, 0.17% hits;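 note: potency is the fitted concentration of half-maximal effect; plate controls were DMSO cells for no effect and cell-free wells for full effect; nearly all actives have a fitted effect of over 45% in size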
SNCA viab count: reduces viability of HEK-293 SNCA reporter cells; HEK-293-SNCA-luc viability, GF-AFC fluorescence, 24 h; Potency, µM (titrated, usually from 57.1 µM), without a hit: at the top dose activity change, negative = cytotoxicity, usual class: cytotoxic; 150,000 compounds, 0.12% hits;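 note: potency is the fitted concentration of half-maximal effect; 0% = DMSO-treated cells and -100% = medium-only wells without cells; nearly all actives have a fitted effect of over 30% in size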
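HEK-293-SNCA-luc cells (1500/well) plated 24 h, then exposed 24 h to a dilution series; GF-AFC added 30 min at 37C, fluorescence 405/540 nm; normalised to medium-only and DMSO wells, Hill fit.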
IP6K1 inh cnf: human IP6K1 inhibition, confirmatory. shares compounds with IP6K1 inhibitor. recombinant IP6K1 kinase, ADP-Glo luminescence, 2 h. Potency, µM (top dose mostly 49 µM), without a hit: top-dose activity change, negative = inhibition, hits mostly inhibitors. 1,200 compounds, 13% hits. AID 1645852; note: potency is the fitted concentration of half-maximal effect; % is set by controls: 0 for no effect and ±100 for the full control effect; nearly all actives have a fitted effect of over 65% in size
Starred values were filed as active, the others as inactive; i = inactive; ? = inconclusive; nt = no result given; [ ] = remark or other dose. Only some compounds are listed: those with a hit (about 2.8% of all), similar ones and a draw of the others. Unless noted, calls come from the whole dose curve; as a rule, active = well fitted curve in the direction sought with a large enough effect; inconclusive = small, poorly fitted or top-dose-only effect, or another doubt; inactive = no such curve, though single readings can be large; an effect the other way counts as inactive or inconclusive.

SMILES	IP6K1 inhibitor	KDM5B inhibitor	SNCA expr inhib	SNCA viab count	IP6K1 inh cnf
Cc1ccc2c(CNCc3cccc(Cl)c3)c(C(=O)O)n(Cc3ccc(F)cc3Cl)c2c1	-26.9*	i	8.1%	-3.2%	17.1%
O=C1c2cnc(-c3cccc(CO)c3)nc2OCCN1c1ccccc1	-40.3*	i	7.94µM*	-16.0%[87.6 µM]	?
CN[C@@H](CO)C(=O)NCc1nc(-c2ccc(C)cc2)c(-c2ccccn2)[nH]1	-45.2*	?	-5.1%	6.0%	-10.5%
O=C(O)C[C@@H]1CCN(C(=O)c2ccco2)C[C@@H]1CC1=NCCc2ccccc21	11.4	?	12.9%[87.6 µM]	-3.6%[87.6 µM]	nt
O=C(Nc1cccc(-c2nnc3n2CCCC3)c1)c1cc(-c2ccccc2)n[nH]1	11.6	?	85.7%	6.4%	nt
COc1ccc(-c2ccc(C(=O)N3CCCCC3)cc2)nn1	-51.2*	nt	nt	nt	?
COc1ccc(-c2nc(S(=O)(=O)c3ccc(C)cc3)c(N3CCCCC3)o2)cc1	-1.8	?	-2.1%	10.0%	nt
Cc1ccccc1-c1nc2cc3c(cc2cc1CN1CCC[C@H]1CO)OCO3	2.7	?	31.8%	1.2%	nt
Cc1ccc(CNC(=O)Cc2c(C)c3c(cc(C)c4c(C)coc43)oc2=O)cc1	-26.5*	i	-5.2%	2.3%	-19.8%
CCC(C)(C)C(=O)NCc1cc2c(nc1OC)CN(C1CCCC1)C2=O	-30.0*	i	-3.1%	-5.5%	8.7%
O=C(O)c1cc(O)c(O)c(O)c1	-28.4*	nt	-42.0%[25.6 µM]	5.9%[23.9 µM]	-11.0%
Cc1noc(-c2ccc3c(c2)OCO3)c1C(=O)NCCSCc1ccco1	-10.8	?	-4.5%	11.8%	nt
O=S(=O)(O)c1ccc2cc(N=Nc3cc(S(=O)(=O)O)c4cccnc4c3O)ccc2c1	-51.9*	nt	?	?	?
COc1ccccc1-c1cc(-c2ccccc2OC)c2onc(C)c2n1	-4.7	?	11.2%[87.6 µM]	0.7%[87.6 µM]	nt
Cc1ccc(NC(=O)c2nc(S(C)(=O)=O)ncc2N(Cc2ccco2)Cc2ccco2)cc1C	-28.8*	?	-7.4%	8.1%	-5.1%
Cc1nc(NCCCNC2CCCCC2)c2cnn(C)c2n1	nt	i	nt	nt	nt
Cn1nc(C2CCCN2)c2c(C(=O)N3CCOCC3)cc(C3CC3)nc21 (configuration not stated)	5.3	?	0.5%	0.3%	nt
Cc1ccc(-c2noc(CNC(=O)c3ccccc3)n2)cc1	-31.5*	i	30.2%	-8.5%	?
COc1cc2c(cc1OC)C(C[C@H]1CN(C(=O)c3ccc(C#N)cc3)CC[C@H]1CC(=O)O)=NCC2	6.2	i	1.7%	13.3%	nt
CCN(C(=O)C(NS(=O)(=O)c1cccc2nsnc12)c1ccccc1)c1ccccc1 (configuration not stated)	-27.6*	i	-17.8%	4.3%	-12.1%
COc1ccc(CNC(=O)c2cn3ccnc(-c4ccccc4)c3n2)cc1OC	23.5	i	-4.1%	-19.1%	nt
CCOc1nccn2c(-c3ccc(CNc4ccc(OC)nc4)cc3)cnc12	-35.6*	?	-29.3%[87.6 µM]	-7.5%[87.6 µM]	?
C=CCN(Cc1nc(-c2ccccc2)no1)Cc1nccn1C	-38.0*	i	70.3%	-5.7%	-12.5%
Cc1cc(-n2c(C)nc3ccccc3c2=O)ccc1NC(=O)c1ccc(C)c([N+](=O)[O-])c1	-25.2*	i	11.1%	0.6%	4.1%
CCc1nnc(NS(=O)(=O)c2ccc(NC(=S)NC(=O)/C=C/c3ccc(F)cc3)cc2)s1	-29.1*	nt	nt	-5.6%	20.6µM*
SMILES	IP6K1 inhibitor	KDM5B inhibitor	SNCA expr inhib	SNCA viab count	IP6K1 inh cnf
Cc1ccc(-n2ncc(C(=O)Nc3ccc4c(c3)OCCO4)c2C2CCN(C(=O)OC(C)(C)C)CC2)cc1	-26.1*	i	-46.9%	?	10.6%
COc1ccc(CC(=O)N[C@@H]2CN(C)C[C@H]2CN(C)C)cc1	-16.7	i	6.5%	-0.1%	nt
Cc1cc(NC(=O)c2cnc3c(-c4ccccc4)c(C)nn3c2C)ccc1Br	-5.2	i	0.9%	2.1%	nt
COC[C@H]1CCCN1[C@@H]1[C@H](O)[C@H](CO)O[C@@H]1CNC(=O)Nc1ccccc1	-2.4	i	63.3%[87.6 µM]	4.8%[87.6 µM]	nt
Cn1c2c(c3ccccc31)CN(C(=O)Nc1cccc(Br)c1)CC2	-1.5	?	-23.0%	3.7%	nt
Cc1c(NC(=O)c2sc3c([N+](=O)[O-])cccc3c2Cl)cccc1-c1nc2ccccc2o1	-27.9*	i	9.0%	11.7%	7.4%
COc1ccc(OC(=O)c2nc(SCc3ccccc3F)ncc2Cl)cc1	-33.8*	?	?	12.3%	7.7%
O=S1(=O)NCC2(CCN(Cc3c[nH]c4ccccc34)CC2)Oc2ncccc21	8.2	?	9.5%	3.5%	nt
COc1cccc(NC(=O)C2CCCN(S(=O)(=O)c3ccc4[nH]c(=O)ccc4c3)C2)c1 (configuration not stated)	-32.6*	i	2.4%	-10.0%	-0.2%
Cc1ccc2c(c1)cc1c(=O)n(Cc3cccc(Cl)c3)nc(C)n12	-29.9*	i	5.0%	8.9%	-6.8%
COC(=O)c1cccc(NC2=NS(=O)(=O)c3ccccc32)c1	-39.5*	i	8.0%	-14.6%	?
COc1ccc2c(c1)OCC(CNC(=O)c1ccc(C(C)C)n(C)c1=O)C2 (configuration not stated)	2.6	?	-1.0%	-3.3%	nt
COCCNc1ncccc1-c1noc([C@@H]2CCCN2Cc2ccccc2OC)n1	19.8	?	-3.1%[87.6 µM]	-14.1%[87.6 µM]	nt
COc1cccc2c1cc1c(=O)n(CC(=O)N3CCN(c4cccc(C)c4C)CC3)nc(C)n12	-25.8*	?	-0.2%	7.4%	9.6%
CN(C)c1cccc(NC(=O)Cc2c[nH]c3ncc(-c4cnn(C)c4)cc23)c1	-13.5	?	14.3%[87.6 µM]	-24.6%[87.6 µM]	nt
O=C(Nc1cc(Cl)ccc1Cl)c1cc(S(=O)(=O)N2CCCc3ccccc32)ccc1F	-30.1*	i	41.8%	12.7%	-7.7%
CC1CCN(c2ccc(-c3cccc(N)c3)nn2)CC1	-44.2*	i	1.41µM*	-19.2%	?
Cc1cccc(CC(=O)N2CCC(n3cc(-c4nc(-c5ccccc5)no4)nn3)C2)c1 (configuration not stated)	-6.9	i	15.9%	-3.0%	nt
Cc1ccc(F)cc1NC(=O)c1cc(-c2ccc[nH]2)n[nH]1	9.7	i	72.5%	-16.3%	?
CCNc1nc2c(s1)C(c1cccc(F)c1)CC(=O)N2 (configuration not stated)	-70.6*	25.1µM*	-1.2%	-0.3%	16.4µM*
O=C1COc2ccc(-c3ccccc3)nc2CN1Cc1ccccc1	-10.0	i	5.8%[87.6 µM]	-9.7%[87.6 µM]	nt
Cc1ccc2c(=O)cc(C(=O)Nc3ccc(S(=O)(=O)N4CCCCC4C)cc3)oc2c1C (configuration not stated)	10.5	i	-3.2%	9.2%	nt
CC(C)Nc1ccc2nnc(-c3ccc(F)cn3)n2n1	-26.4*	?	-4.8%[87.6 µM]	3.6%[87.6 µM]	2.9%[92.2 µM]
COc1ccc(-c2cccc(C(=O)O)c2)cc1	nt	i	nt	nt	nt
Cc1cc(-c2ccc(C)c(S(=O)(=O)N3CCC(C)CC3)c2)on1	-25.7*	?	-9.2%	-4.9%	-17.2%
